Reference: PubChem BioAssay (NCI)
This is part of a sample that, as a whole, favours compounds with a hit. Of some 83,000 tested, about 20% had one in any assay.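 Each cell line was grown in a 96-well plate and treated with one concentration of compound for 48 hours. Values below 10 were considered active.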 Calls of active or inactive are those of the source.

Legend:
Test in all cases: NCI-60 one-dose screen, 48 h (100 = growth as untreated, 0 = no growth, -100 = all killed)
[1] = test system: SR leukemia
[2] = test system: RPMI-8226 leukemia
[3] = test system: OVCAR-8 ovarian
[4] = test system: OVCAR-5 ovarian
[5] = test system: OVCAR-4 ovarian
[6] = test system: SK-OV-3 ovarian
[7] = test system: IGROV1 ovarian
[8] = test system: OVCAR-3 ovarian
[9] = test system: HS 578T breast
[10] = test system: NCI/ADR-RES ovarian

Measured: growth

CN(C)CCNc1ncc(F)c(-c2cnc3cc(-c4cnn(C)c4)ccn23)n1
active: [1]; 30 µM 5.34%
inactive: [1]; 0.005 µM 99.9% | [2]; 10 µM unless noted 98.3% [0.005 µM] | [3]; 0.005 µM 99.9% | [3]; 30 µM 54.3% | [4]; 0.005 µM 99.7% | [4]; 30 µM 64.5% | [5]; 0.005 µM 105% | [5]; 30 µM 38.6% | [6]; 10 µM unless noted 21% [30 µM] | [7]; 0.005 µM 108% | [7]; 30 µM 22.6% | [8]; 0.005 µM 109% | [8]; 30 µM 75.3% | [9]; 0.005 µM 101% | [9]; 30 µM 60% | [10]; 0.005 µM 101% | [10]; 30 µM 62.3%

CC(=O)/C=C/c1ccc(N(CCO)Cc2ccc(C(C)(C)C)cc2)cc1
inactive: [1]; 10 µM 83% | [2]; 10 µM 84.7% | [3]; 10 µM 80.7% | [4]; 10 µM 78.2% | [6]; 10 µM 83.7% | [7]; 10 µM 96.6% | [8]; 10 µM 84.4% | [9]; 10 µM 65% | [10]; 10 µM 67%
active: [1]; 100 µM -62.1% | [2]; 100 µM -34.9% | [3]; 100 µM -81.1% | [4]; 100 µM -98.5% | [6]; 100 µM -99% | [7]; 100 µM -65.9% | [8]; 100 µM -95% | [9]; 100 µM -52.9% | [10]; 100 µM -88.3%

Clc1nccc2c(-c3csc(-c4c[nH]c5ccc(Br)cc45)n3)c[nH]c12
active: [1]; 10 µM unless noted 6.34%
inactive: [2]; 10 µM unless noted 44.9% | [3]; 10 µM unless noted 33.4% | [4]; 10 µM unless noted 60.1% | [5]; 10 µM unless noted 48.2% | [6]; 10 µM unless noted 27% | [7]; 10 µM unless noted 44.3% | [8]; 10 µM unless noted 62.5% | [9]; 10 µM unless noted 30.7% | [10]; 10 µM unless noted 31.3%

CC(=O)/C=C/c1ccc(OCc2ccc(C(C)(C)C)cc2)cc1
inactive: [1]; 10 µM 65.9% | [1]; 100 µM 29.5% | [2]; 10 µM 67.6% | [3]; 10 µM 90.5% | [3]; 100 µM 23.2% | [4]; 10 µM 89% | [4]; 100 µM 37.6% | [5]; 10 µM 74% | [5]; 100 µM 33.8% | [6]; 10 µM 77.8% | [6]; 100 µM 39.5% | [7]; 10 µM 98.6% | [7]; 100 µM 81.6% | [9]; 10 µM 75.5% | [9]; 100 µM 10.3% | [10]; 10 µM 81.1%
active: [2]; 100 µM 0.803% | [10]; 100 µM 7.42%

CCOC(=O)C(=Cc1ccc(C#N)cc1)C(=O)OCC
active: [1]; 10 µM unless noted 0.158% | [2]; 10 µM unless noted -1.68%
inactive: [3]; 10 µM unless noted 34.5% | [4]; 10 µM unless noted 30.8% | [5]; 10 µM unless noted 53.9% | [6]; 10 µM unless noted 84.9% | [7]; 10 µM unless noted 32.7% | [8]; 10 µM unless noted 17% | [9]; 10 µM unless noted 78.5% | [10]; 10 µM unless noted 20.3%

Cc1[nH]c(C(=O)Nc2nc3ccc(NC(=O)CCN)cc3s2)c(Cl)c1Cl
inactive: [2]; 10 µM unless noted 78.4% | [3]; 10 µM unless noted 56.1% | [4]; 10 µM unless noted 92.5% | [5]; 10 µM unless noted 44.8% | [6]; 10 µM unless noted 107% | [7]; 10 µM unless noted 68.4% | [8]; 10 µM unless noted 77.3% | [9]; 10 µM unless noted 90.8% | [10]; 10 µM unless noted 58.4%
active: [1]; 10 µM unless noted 6.56%

CCOC(=O)n1cc(-c2nonc2-c2cn(C)c3ccc(OC)cc23)c2cc(F)ccc21
inactive: [1]; 10 µM unless noted 79% | [2]; 10 µM unless noted 74.5% | [3]; 10 µM unless noted 75.7% | [4]; 10 µM unless noted 62% | [5]; 10 µM unless noted 75% | [6]; 10 µM unless noted 81% | [7]; 10 µM unless noted 73.2% | [8]; 10 µM unless noted 87.4% | [9]; 10 µM unless noted 70.2% | [10]; 10 µM unless noted 82.2%

CCNC(=O)Oc1ccc(/C(=C(/C)Cc2ccc(OC)cc2)c2ccc(OCCN(CC)CC)cc2)cc1
active: [1]; 10 µM unless noted -55.3% | [2]; 10 µM unless noted -14.8%
inactive: [3]; 10 µM unless noted 74.8% | [4]; 10 µM unless noted 89.9% | [5]; 10 µM unless noted 69.4% | [6]; 10 µM unless noted 88.6% | [7]; 10 µM unless noted 74.7% | [8]; 10 µM unless noted 50.7% | [9]; 10 µM unless noted 45.9% | [10]; 10 µM unless noted 78.1%

Cc1ccc(-c2nc3nc(-c4ccccc4)nc(N4CCN(S(=O)(=O)c5ccccc5)CC4)c3o2)cc1
inactive: [1]; 10 µM unless noted 104% | [2]; 10 µM unless noted 105% | [3]; 10 µM unless noted 75.5% | [4]; 10 µM unless noted 99% | [5]; 10 µM unless noted 99.6% | [6]; 10 µM unless noted 77.4% | [7]; 10 µM unless noted 89.2% | [8]; 10 µM unless noted 93% | [9]; 10 µM unless noted 43.1% | [10]; 10 µM unless noted 85.7%

O=C(/C=C/c1cccc(Oc2ccc(Cl)cc2)c1)c1ccccc1
active: [1]; 100 µM -25.1% | [2]; 10 µM 0.961% | [2]; 100 µM -30.3% | [3]; 100 µM -50.8% | [4]; 100 µM -82.2% | [5]; 100 µM -80.1% | [6]; 100 µM -93.7% | [7]; 100 µM -49.9% | [8]; 100 µM -94.3% | [9]; 100 µM -28.2% | [10]; 100 µM -46.5%
inactive: [1]; 10 µM 53.5% | [3]; 10 µM 91.8% | [4]; 10 µM 96% | [5]; 10 µM 90.3% | [6]; 10 µM 114% | [7]; 10 µM 102% | [8]; 10 µM 93.3% | [9]; 10 µM 97.5% | [10]; 10 µM 98.8%
